Source: PubChem
ELG1 repair inh: qHTS screen for small molecules that inhibit ELG1-dependent DNA repair in human embryonic kidney (HEK293T) cells expressing luciferase-tagged ELG1 | HEK293T ELG1-luciferase reporter, luminescence, 16 h; DNA damage induced by 5-fluorouridine | Potency, µM (titrated, usually from 46.1 µM), hits mostly inhibitors | 330,000 compounds, 2.3% hits | AID 504467, 2011; further: nearly all actives have a fitted effect of over 55% in size
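DMSO vehicle served as the neutral condition. Each well held 2,000 cells given 5-fluorouridine plus compound; after 16 hr at 37 °C/5% CO2, ONE-Glo was added and luciferase measured 30 min later.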
ELG1 genotox: qHTS screen for small molecules that induce genotoxicity in human embryonic kidney (HEK293T) cells expressing luciferase-tagged ELG1 | 330,000 compounds, 1.3% hits | Potency, µM (titrated, usually from 46 µM), hits mostly activators | HEK293T ELG1-luciferase reporter, luminescence, 16 h; further: nearly all actives have a fitted effect of over 60% in size
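HEK293T cells expressing luciferase-tagged ELG1 were treated with compound or DMSO for 16 hr at 37°C. Luciferase activity was then read after 30 min with ONE-Glo at room temperature; rising signal flags genetic stress.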
FLuc modulator: qHTS profiling assay for firefly luciferase inhibitor/activator using purifed enzyme and Km concentrations of substrates (counterscreen for miR-21 project); purified FLuc, Km substrates, luminescence inhibition; Luciferin 4-monooxygenase (Photinus pyralis), P08659; 360,000 compounds, 6.9% hits; AID 588342, 2011; Potency, µM (top dose mostly 57.5 µM), most hits filed as inhibitors; further: nearly all actives have a fitted effect of over 55% in size
Target sequence (P08659 whole entry, looked up): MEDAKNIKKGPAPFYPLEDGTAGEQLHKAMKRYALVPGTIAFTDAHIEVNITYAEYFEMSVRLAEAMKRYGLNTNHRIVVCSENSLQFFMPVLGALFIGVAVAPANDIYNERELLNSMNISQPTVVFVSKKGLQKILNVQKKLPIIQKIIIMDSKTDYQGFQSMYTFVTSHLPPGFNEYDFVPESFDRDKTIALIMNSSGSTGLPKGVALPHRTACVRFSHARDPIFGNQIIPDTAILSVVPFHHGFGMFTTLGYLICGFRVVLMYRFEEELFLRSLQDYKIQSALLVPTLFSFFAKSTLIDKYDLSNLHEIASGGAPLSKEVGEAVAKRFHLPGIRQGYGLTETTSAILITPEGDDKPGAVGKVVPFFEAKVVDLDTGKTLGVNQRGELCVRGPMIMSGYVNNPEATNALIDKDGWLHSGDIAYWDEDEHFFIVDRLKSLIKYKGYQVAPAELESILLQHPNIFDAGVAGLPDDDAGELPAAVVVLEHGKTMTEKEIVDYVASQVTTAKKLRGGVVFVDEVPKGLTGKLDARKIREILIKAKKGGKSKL
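Purified P. pyralis luciferase (10nM final) with 10uM D-luciferin and 10uM ATP (Km levels) in 50mM Tris acetate pH 7.5, 10mM Mg acetate, 0.01% Tween-20, 0.05% BSA; qHTS 6-point titration, ~60 µM downward; luminescence read.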
Rab9 promoter act: qHTS Assay for Rab9 Promoter Activators | 320,000 compounds, 2.8% hits | Potency, µM (doses to about 9.22 µM), hits mostly activators | Huh7 Rab9 promoter-luciferase reporter, luminescence, 24 h | AID 485297, 2010; further: nearly all actives have a fitted effect of over 60% in size
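Promoter activation is measured as luciferase luminescence in Huh7 cells stably transfected with a Rab9 promoter–luciferase construct, following 24 h compound exposure at 37 °C and 10 min reagent incubation at ambient temperature.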
NPC1 promoter act: qHTS Assay for NPC1 Promoter Activators | Huh7 NPC1 promoter luciferase reporter, 24 h | Potency, µM (titrated, usually from 9.22 µM), hits mostly activators | 320,000 compounds, 2.4% hits; further: nearly all actives have a fitted effect of over 60% in size
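Stably transfected Huh7 (NPC1 promoter→luciferase), 1500 cells/well in Opti-MEM + 10% FBS, 2 h settle, then compound 24 h at 37 °C. Luminescence after 10 min with Amplite reagent.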
SMN2 splice enh: qHTS Assay for Enhancers of SMN2 Splice Variant Expression | HEK293 SMN2-luciferase splicing reporter, luminescence, 30-36 h | Potency, µM (doses to about 46.1 µM), most hits filed as activators | 210,000 compounds, 2.8% hits; further: nearly all actives have a fitted effect of over 55% in size
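HEK293 cells carry an SMN2 […]–luciferase reporter in which exon 7 inclusion puts luciferase in frame. Cells were plated 10-12 h before compound addition, then incubated 30-36 h at 37C. ONE-Glo luminescence was read; sodium butyrate at 4.5 mM final served as control.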
Each line names hits and unclear results; the compound was inactive in the other large screens. A selection: hits, their analogues and other compounds. The true share with any hit is near 9.2%. The call rests on the fitted dose curve; in most records, active means well fitted curve in the direction sought with a large enough effect; inconclusive means small, poorly fitted or top-dose-only effect, or another doubt; inactive means no such curve, though single readings can be large; an effect the other way counts as inactive or inconclusive.

Cc1ccc(NC2=C([N+](=O)[O-])CS(=O)(=O)C2)cc1	ELG1 repair inh inconclusive, FLuc modulator 13.5µM
O=C(/C=C/c1ccc(Cl)cc1Cl)NC(=S)Nc1ccccn1	ELG1 repair inh inconclusive, ELG1 genotox inconclusive, FLuc modulator inconclusive, Rab9 promoter act 0.891µM, NPC1 promoter act 1.12µM
O=C(Cn1nnc2ccccc2c1=O)Nc1cccc(S(=O)(=O)N2CCOCC2)c1	ELG1 repair inh inconclusive
O=C(OCc1ccccc1Cl)c1ccc(-c2nnn(Cc3ccccc3Cl)n2)cc1	none (no result: ELG1 repair inh, ELG1 genotox, Rab9 promoter act, NPC1 promoter act)
O=C(O)c1cc(Nc2nc(N3CCOCC3)nc(N3CCOCC3)n2)ccc1Cl	SMN2 splice enh inconclusive
COc1ccc(CCNC(=O)CCCn2c(=O)c3ccccc3n(CC(=O)Nc3cccc(C)c3)c2=O)cc1OC	none (no result: ELG1 repair inh, ELG1 genotox, Rab9 promoter act, NPC1 promoter act)
CC1(C(=O)N2CCN(c3ccc([N+](=O)[O-])cc3)CC2)CC1(Cl)Cl (centres undefined)	ELG1 repair inh inconclusive (no result: SMN2 splice enh)
COc1ccc(-c2cc3ccccc3[nH]2)cc1	ELG1 repair inh inconclusive, ELG1 genotox inconclusive, FLuc modulator 4.8µM, Rab9 promoter act 2µM, NPC1 promoter act 3.5µM (no result: SMN2 splice enh)
CCc1ccc(NC(=O)Nc2cccs2)cc1	ELG1 repair inh inconclusive, ELG1 genotox inconclusive, FLuc modulator 0.849µM, Rab9 promoter act 0.794µM, NPC1 promoter act 1.12µM, SMN2 splice enh 14.1µM
CC(C)(C)c1cccc(Cn2nnc3ccccc32)c1O	none (no result: SMN2 splice enh)
Cc1csc2nc(CSc3nc4ccccc4o3)cn12	ELG1 repair inh inconclusive, ELG1 genotox inconclusive, FLuc modulator 21.3µM, Rab9 promoter act inconclusive, NPC1 promoter act 3.98µM
COCCNC(=O)c1ccc2c(c1)CCN2S(C)(=O)=O	none
Cc1ccccc1C(=O)NCCc1nnc(SCC(=O)Nc2nc(-c3ccccc3)cs2)n1C	ELG1 repair inh inconclusive
CCCCc1nc2cc(C(=O)N3CCCCC3C(=O)OC)ccc2o1 (centres undefined)	ELG1 repair inh inconclusive, ELG1 genotox inconclusive, FLuc modulator 15.1µM, Rab9 promoter act 2.82µM, NPC1 promoter act inconclusive (no result: SMN2 splice enh)
CC(C)Oc1ccccc1C1Nc2ccccc2C(=O)N1c1ccc2c(c1)OCCO2 (centres undefined)	ELG1 repair inh inconclusive, ELG1 genotox inconclusive, FLuc modulator 13.5µM, Rab9 promoter act 1.12µM, NPC1 promoter act 0.794µM, SMN2 splice enh 7.94µM
O=C(NCc1cccc(C(F)(F)F)c1)C1CC(c2ccccc2C(F)(F)F)=NO1 (centres undefined)	none (no result: SMN2 splice enh)
CC(C)CCNC(=O)c1ccc2c(c1)NC(=O)C(C(C)C)N2 (centres undefined)	none (no result: ELG1 repair inh, ELG1 genotox, Rab9 promoter act, NPC1 promoter act)
CC(C)COc1ccc(Nc2ncnc3ccc(Br)cc23)cc1	none (no result: ELG1 repair inh, ELG1 genotox, Rab9 promoter act, NPC1 promoter act)
Cc1ccccc1NC(=O)c1csc2c1CCCC2	ELG1 repair inh inconclusive, ELG1 genotox 26µM, FLuc modulator 19µM, NPC1 promoter act inconclusive, SMN2 splice enh inconclusive
CCOC(=O)c1[nH]c2ccc(OC)cc2c1NC(=O)CN1CCN(c2ccccn2)CC1	ELG1 repair inh inconclusive
O=C(NNS(=O)(=O)c1cccc(Cl)c1)c1cc(-c2ccc(F)cc2)nc2ccccc12	FLuc modulator 19µM
COc1cccc(Cn2nnc3c(=O)[nH]c(C4CCN(C(=O)c5ccccc5Cl)CC4)nc32)c1	none (no result: ELG1 repair inh, ELG1 genotox, Rab9 promoter act, NPC1 promoter act)
CCOC(=O)c1cnc(Nc2nc3ccccc3o2)nc1CN1CCN(C)CC1	ELG1 repair inh inconclusive, ELG1 genotox inconclusive, SMN2 splice enh 12.6µM
Cc1ccc(C)c(S(=O)(=O)N2CCN(C(=O)Cn3[nH]c(=O)c4ccccc4c3=O)CC2)c1	ELG1 repair inh inconclusive (no result: SMN2 splice enh)
CC(=O)N1CCc2cc(Br)cc(S(=O)(=O)CCC(=O)NCc3ccc(F)cc3)c21	none (no result: ELG1 repair inh, ELG1 genotox, Rab9 promoter act, NPC1 promoter act)
CCCCNc1ncnc2c1nnn2Cc1ccccc1Cl	none (no result: SMN2 splice enh)
CCS(=O)(=O)N1Cc2ccccc2CC1C(=O)Nc1ncc(C)s1 (centres undefined)	ELG1 repair inh inconclusive, ELG1 genotox inconclusive, FLuc modulator inconclusive, Rab9 promoter act inconclusive, SMN2 splice enh 12.6µM
C/C(=N\N1C(=O)c2ccccc2NC1c1ccccc1)c1ccccc1O (centres undefined)	ELG1 repair inh inconclusive, ELG1 genotox 4.61µM, Rab9 promoter act 0.631µM, NPC1 promoter act inconclusive, SMN2 splice enh 2.82µM
CCN(CC)S(=O)(=O)c1ccc(N2CCOCC2)c(NC(=O)c2c3c(nc4ccccc24)CCC3)c1	ELG1 repair inh 13µM
CC(C)c1ccc(NCCC(=O)c2cccs2)cc1	ELG1 repair inh inconclusive, ELG1 genotox inconclusive, FLuc modulator 12µM, Rab9 promoter act inconclusive, NPC1 promoter act inconclusive
